Keap1 Nrf2 FP: disrupts human Keap1 binding to Nrf2 peptide; inhibition, % at 9.4 µM; 0.15% of 340,000 active; Keap1 Kelch-Nrf2 peptide fluorescence polarization, 1536-well; Q14145; in the data active = inhibition above about 12%; inconclusive = no clear call, values can overlap the other calls; inactive = below about 7.3%;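 note: human Keap1 Kelch domain with fluorescein labeled Nrf2 9mer peptide probe; 0% = neutral control wells and 100% = peptide positive control; higher means more block of Keap1 binding to Nrf2 peptide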
Target sequence (Q14145 whole entry, looked up, the tested form may be a part): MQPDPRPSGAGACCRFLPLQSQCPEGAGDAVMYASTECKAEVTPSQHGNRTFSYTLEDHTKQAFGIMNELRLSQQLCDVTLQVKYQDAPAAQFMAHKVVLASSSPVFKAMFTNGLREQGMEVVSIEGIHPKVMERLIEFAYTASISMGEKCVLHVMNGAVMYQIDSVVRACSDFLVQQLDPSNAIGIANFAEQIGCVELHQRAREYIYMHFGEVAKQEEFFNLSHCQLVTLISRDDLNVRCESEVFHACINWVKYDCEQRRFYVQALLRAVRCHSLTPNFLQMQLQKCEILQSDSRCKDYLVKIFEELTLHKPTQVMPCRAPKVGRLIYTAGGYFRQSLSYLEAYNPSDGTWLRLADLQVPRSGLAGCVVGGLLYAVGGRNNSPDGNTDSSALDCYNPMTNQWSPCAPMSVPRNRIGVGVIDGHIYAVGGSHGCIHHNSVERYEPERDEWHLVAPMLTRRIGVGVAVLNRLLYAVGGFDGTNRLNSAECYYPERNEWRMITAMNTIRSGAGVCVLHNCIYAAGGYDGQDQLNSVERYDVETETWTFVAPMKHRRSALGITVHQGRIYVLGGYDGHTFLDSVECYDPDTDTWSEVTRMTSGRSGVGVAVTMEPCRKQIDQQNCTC
RTF Ca sens inh: cardiac RTF calcium desensitization | P19429+P45379 | IANBD-labeled cardiac RTF, Ca2+ fluorescence | inhibition, % at 7.15 µM | 0.12% of 340,000 active;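 active = inhibition above the mean inhibition of all tested compounds plus 3 SD, cut at about 17% in these data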;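 note: assay run at fixed EC70 calcium of 1.6 mM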
E coli Lon inh: inhibitors of E. coli Lon protease; P0A9M0; purified E. coli Lon protease, fluorescence polarization; inhibition, % at 7.94 µM; 0.42% of 360,000 active; in the data active = inhibition above about 13%, passing the limit was not always enough;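 note: 0% = enzyme with probe and DMSO and 100% = no enzyme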
C-LANA FP: blocks KSHV LANA C-terminal domain binding to DNA; MBP-C-LANA/FAM-LBS DNA binding, fluorescence polarization; inhibition, % at 9 µM; 0.078% of 340,000 active; AID 504423;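 active = highest replicate inhibition at or above 60% at 9 µM, even if other replicates fall short; inactive = all replicates below 60% inhibition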;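 note: 0% = neutral control wells and 100% = 4 µM acridine orange control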
RTF Ca sens act: increases calcium sensitivity of human cardiac regulated thin filaments. AID 493008. P19429+P45379. 0.24% of 340,000 active. activation, % at 7.2 µM. IANBD-labeled TnC RTF fluorescence at EC20 calcium; 0% EC20 calcium, 100% full calcium;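 active = activation above the mean over all tested compounds plus 3 SD, cut at about 30% in these data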;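 note: rise in fluorescence read as greater calcium sensitivity of cardiac thin filaments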
Numbers without * were called inactive; i = inactive; ? = inconclusive; · = not tested or not shown; + = active, no number; ! = not active in a repeat. Shown are actives, neighbours in structure and some others; about 0.82% of the full set was active somewhere.

SMILES	Keap1 Nrf2 FP	RTF Ca sens inh	E coli Lon inh	C-LANA FP	RTF Ca sens act
CCCN(CC(=O)Nc1ccc(C(C)=O)cc1)CC(=O)Nc1ccccc1C	0	2	-5	1	-1
COc1ccc(CNC(=O)c2ccc(-n3ccnc3)c3ccoc23)cc1OC	·	·	-9	·	·
c1ccc(Nc2cccc3c(Nc4ccccc4)cccc23)cc1	6	-8	-4	-1	-6
COc1ccc2c(Cl)c(C(=O)N/N=C3\CCCC(=O)C3)sc2c1	-29	-80	-141	9	41*
O=C(/C=C/c1cc[n+](CC(=O)c2ccc3cccc4c3c2CC4)cc1)c1ccc2cccc3c2c1CC3	7	17*	-7	-2	-23
COc1cc(Cl)ccc1OC1(C)CCN(Cc2cccn2-c2nccs2)C1 (stereo unspecified)	·	·	-3	·	·
COc1ccc(CNC(=O)Nc2cccc(Cl)c2)cc1	1	-9	-7	1	3
O=C(Nc1ccc(NC(=O)C2CCCN2C(=O)OCc2ccccc2)cc1)c1ccco1 (stereo unspecified)	-2	-1	-3	0	-3
CSC1=NSC2=NC(=O)/C(=C/c3coc4ccc(O)cc4c3=O)C(=N)N12	-156	-223	-384	22	177*
CCCN1C(=O)/C(=C\C=C2\N(CC)c3ccccc3C2(C)C)SC1=S	0	-110	-139	-1	90*
Cn1cccc1/C=C1/SC(=S)N(CC(=O)O)C1=O	-61	-27	-192	-20	20
C=Cc1c(C)c2cc3[nH]c(cc4nc(cc5nc(cc1[nH]2)C(C)=C5CCC(=O)O)C(CCC(=O)O)=C4C)c(C)c3C=C	1	55*!	1	64*	-11
O=C(NC1CC1)c1cccc2c1C(=O)c1ccc(N3CCC(Cc4ccccc4)CC3)cc1S2(=O)=O	3	-148	-99	13	99*
Cc1cc2cc(CNC(=O)COc3ccccc3)ccc2n1C	2	2	23	8	3
CCN(CC(=O)NCc1cccs1)S(=O)(=O)c1ccc(F)cc1	3	-9	-5	2	-5
COc1cccc(OC)c1C(=O)Nc1sc2c(c1C(N)=O)CCN(Cc1ccccc1)C2	-2	-9	-20	0	2
Brc1ccc(-c2nnc(Cc3ccccc3)o2)cc1	·	·	1	·	·
C/C=C(\C)C(=O)OC1c2c(ccc3ccc(=O)oc23)OC(C)(C)C1OC(C)=O (stereo unspecified)	2	-9	-1	2	-4
COCCNC(=O)C[C@@H]1C[C@H]2c3cc(NC(=O)Nc4ccc(F)cc4)ccc3O[C@H]2[C@H](CO)O1	·	·	2	·	·
CN(C)c1ccc(N=Cc2nc(-c3ccccc3)oc2O)cc1	-3	-24	-16	6	45*
CCOC(=O)c1c(C)[nH]c(C(=O)OCC(=O)N2CCc3ccccc32)c1C	-3	4	1	0	-4
c1ccc(-c2noc(C34CC5CC(CC(C5)C3)C4)n2)cc1	0	-19	-6	3	7
CCOC(=O)/C(=C/C=C1\Sc2cc(OCC)c(OCC)cc2N1CC)C(C)=O	-460	i	i	-92	534*
CC1CCN(c2ccc3c(c2)S(=O)(=O)c2cccc(C(=O)NC4CCCCC4)c2C3=O)CC1	-9	-15	-47	2	33*
COc1ccc(NC(=O)C2(C)CCN2Cc2ccccc2Cl)cc1OC (stereo unspecified)	·	·	-4	·	·
SMILES	Keap1 Nrf2 FP	RTF Ca sens inh	E coli Lon inh	C-LANA FP	RTF Ca sens act
CN1C(=O)c2ccc(N3CCCC3)cc2C1=O	-2	-13	7	1	3
Cc1ccc(C(=O)CNc2cc(C)ccc2C)cc1	-7	-2	-3	0	-3
Cc1ccc(S(=O)(=O)NNC(=O)Nc2ccccc2F)c(C)c1	-5	-7	-3	1	-4
Cc1nnc(N2CCOCC2)c2nn(-c3cccc(Cl)c3)c(C)c12	1	-38	-24	2	33*
Cc1ccc2nc(-c3ccc(C#N)cc3)c(Cc3ccccc3C(F)(F)F)n2c1	·	·	-3	·	·
O=C(O)COc1ccc2nsnc2c1Cl	-3	-4	-2	0	-1
NS(=O)(=O)c1ccc(N/N=C/c2ccc(O)cc2O)c([N+](=O)[O-])c1	-1	3	0	-2	-2
N#CC1=C(N)SC(N)=C(C#N)C1CCc1ccccc1	-21	-55	-298	-5	39*
Cc1ccc(C)n1/N=C1/NC(=O)CS1	0	10	-21	87*	-16
CN1CCS/C1=C/C=C1/SC(=S)N(Cc2ccccc2)C1=O	-22	-119	i	-2	96*
O=S1(=O)CC(N2CCCC2)CN1Cc1cn(Cc2cccc(C(F)(F)F)c2)nn1 (stereo unspecified)	·	·	-10	·	·
COc1cc(/C=C/C(=O)CC(=O)/C=C/c2ccc(O)c(OC)c2)ccc1O	-45	-63	-409	-9	57*
O=C(CSc1nc2ccccc2c(=O)n1-c1ccc(F)cc1F)NC1CCS(=O)(=O)C1 (stereo unspecified)	·	·	3	·	·
CCN1/C(=C/c2ccc3cc(C)ccc3[n+]2CC)Sc2ccc3sccc3c21	1	-88	-65	-2	36*
C#Cc1ccccc1OCCCN1CCC(C(O)(c2ccccc2)c2ccccc2)CC1	·	·	0	·	·
CCSc1nnc(-c2sc3nnc(-c4ccccc4)c(-c4ccccc4)c3c2N)o1	-5	-31	-70	5	83*
CC1CC(O)C2C3(C)CCCC2(COC3=O)C12CCC1(CCOC1=O)O2 (stereo unspecified)	·	·	-4	·	·
CCN1C(=O)/C(=C/C=C2\N(CC)c3cc(S(=O)(=O)N(C)C)ccc3N2c2ccccc2)SC1=S	-12	-176	-259	-3	166*
NC1=NC(=O)/C(=C/c2ccc(OCC(=O)O)cc2)S1	3	-12	-4	1	5
Cc1ccc(CCC(=O)Nc2cc(Cl)ccc2Cl)o1	-4	-7	1	1	39*
COc1ccc(-c2cc(C(F)(F)F)c3c(n2)sc2c(O)cc(=O)[nH]c23)c(OC)c1	-74	-70	-296	1	38*
Cc1cc(S(=O)(=O)NC2CCN(Cc3ccccc3)CC2)c(C)cc1Cl	0	-6	-11	82*	1
COCCn1nnnc1C(C(C)C)N1CCN(C(=O)c2ccco2)CC1 (stereo unspecified)	0	-4	-7	2	1
CC(=O)NCCNc1nc2cc(-c3ccc(Cl)cc3C)sc2c(=O)n1C	·	·	7	·	·
CC1=C(O)C(=O)C(C2=C(O)C(=O)C(C)=C(O)C2=O)=C(O)C1=O	-2	8	-4	61*	-5
CN(C)c1ccc(/C=C(/C#N)C(=O)NCc2ccccc2)o1	-19	-98	i	3	69*
Cc1nc2c(-c3ccc(Cl)cc3)cnn2c(N)c1-c1ccc(F)cc1	-2	-6	5	1	-11
CC1(OC(=O)C2CCCC2)C(=O)C=C2C=C(c3ccsc3)N(CCc3ccccn3)C=C2C1=O (stereo unspecified)	-4	-2	19*	3	0
COc1cccc(/C=N/c2nc3ccccc3[nH]2)c1O	-1	4	0	3	187*

Source: PubChem BioAssay
